# Measured potencies and affinities stand elsewhere. Unmarked numbers belong to inactive results.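 Rule for the calls: active = viability loss whose fitted half-maximal concentration is at most twice the top valid tested dose; inconclusive = flat curve with 30 to 70% loss, or poor fit; inactive = the rest.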
# Experiment: viability loss in HepG2 liver cells – cell-based, ATP luminescence, cherry-pick, set 6, cytotoxicity control, dose response (AID 1053125);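 note: negative values mean loss of viability signal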
# Conditions: ATP luminescence (CellTiter-Glo), 72 h; series mostly up to 26 µM; activity change, negative = cytotoxicity: at the top concentration
row,SMILES,"activity change, negative = cytotoxicity"
1,CCc1cccc(OC2OC(CO)C(O)C(O)C2NC(C)=O)c1 (configuration not stated),-12.1%
2,CCOC(=O)c1c(C)n(C)c2ccc(OCC(O)CN3CCC(C)CC3)cc12 (configuration not stated),-5.75%
3,C=CCN1C(=S)CC(c2ccccc2)=Nc2ccccc21,-3.92%
4,CCOC(=O)c1oc2c(CN3CCN(CCO)CC3)c(O)c(CC)cc2c(=O)c1-c1nc2ccccc2s1,-18%
5,COCc1cc(C)nc(SCC(=O)Oc2ccc(Cl)cc2)c1C#N,-0.038%
6,Cc1oc(/N=C/c2ccc(O)cc2O)c(C#N)c1C,-16.4%
7,C/C(=N\NC(=O)CC#N)c1cc2ccc(O)cc2oc1=O,2.89%
8,Cc1noc(C)c1S(=O)(=O)N(CC(=O)N1CCCCCC1)c1ccc(C(C)C)cc1,-21.8%
9,CC(=O)Oc1ccc2cc(-c3nc4ccccc4n3C)c(=O)oc2c1,4.27%
10,O=C(CCCn1c(=O)c2sccc2n(Cc2cc(=O)n3ccccc3n2)c1=O)NCc1ccco1,-8.29%
11,CC(C)CCn1c(CN2CC(C)OC(C)C2)nc2c1c(=O)n(C)c(=O)n2C (configuration not stated),-4.86%
12,CC1=C(C(=O)N2CCN(c3cc(C)ccc3C)CC2)C2(CCCCC2)OC1=O,-6.7%
13,CCOc1ccc2nc(NCCCNS(=O)(=O)c3ccc(C)cc3)c(C#N)cc2c1,-1.54%
14,Cc1cc2c(C)cc(=O)oc2c2c1NCCC2,-2.33%
15,COc1ccccc1/C=N/Nc1nc(C)cc(=O)[nH]1,-7.23%
16,Cc1cc(C)nc(SCC(=O)Nc2ccc(S(=O)(=O)Nc3onc(C)c3C)cc2)n1,-1.5%
17,CCOC(=O)C1CCCN(CCCc2ccccc2)C1 (configuration not stated),-13.1%
